Experimental data: PubChem BioAssay (Tox21)
Values without a mark were called inactive. Results filed as inconclusive are left out. Where a call stands in place of a potency, no number is given. Calls of active or inactive are those of the source. Unless noted, the call rests on the fitted dose curve; in most records, active means well fitted curve in the direction sought with a large enough effect in the repeat runs; inconclusive means weak or mixed curves; inactive means no such curve, though single readings can be large; an effect the other way counts as inactive or inconclusive.

Tests used:
[1] = target: Thyrotropin-releasing hormone receptor (Homo sapiens) (UniProt P34981); assay: qHTS assay to identify small molecule agonists of the thyrotropin-releasing hormone receptor (TRHR) signaling pathway (AID 1346891; calls by dose curve; further: series mostly up to about 58 µM)
Outline: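 Readout was intracellular calcium fluorescence in TRHR-Hek293 cells. Cells were incubated 18 h, dye-loaded 2 h at 37 °C, and treated with compound in agonist mode.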

[2] = Human pregnane X receptor (PXR) small molecule agonists, qHTS cell viability counter screen (AID 1346977); further: nearly all actives have a fitted effect of over 50% in size; further: potency means the concentration at half of the fitted maximal effect
Outline: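 In each well, the PXR reporter HepG2 line was checked for viability: CellTiter-Fluor reagent added 23hr post-dosing, fluorescence read after 1hr incubation at 37C.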

[3] = Caspase-3/7 induction in HepG2 cells by small molecules, qHTS assay (AID 1346978); further: nearly all actives have a fitted effect of over 15% in size
Outline: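 Wild-type HepG2 cells (2,000/well) were settled 5 h at 37 C, 5% CO2, then exposed to compounds in DMSO for 17 h. Caspase-3/7 activity was read by luminescence 30 min after adding Caspase-Glo 3/7 reagent at room temperature.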

[4] = Caspase-3/7 induction in CHO-K1 cells by small molecules, qHTS cell viability counter screen (AID 1346979); further: nearly all actives have a fitted effect of over 35% in size; further: potency means the concentration at half of the fitted maximal effect
Outline: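 Following a 5hr settling period, CHO-K1 cells at 1,500 per well received DMSO-dissolved compounds. Cell viability was quantified 16hr later by CellTiter-Fluor fluorescence, measured after 1hr with reagent at 37C.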

[5] = Caspase-3/7 induction in CHO-K1 cells by small molecules, qHTS assay (AID 1346980); further: nearly all actives have a fitted effect of over 15% in size
Outline: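 Wild-type cells were seeded at 1,500 per well and settled 5 hr at 37 C, 5% CO2, then exposed to DMSO-dissolved compounds for 17 hr. Caspase-Glo 3/7 reagent was added, and luminescence was read after 30min at room temperature.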

[6] = Caspase-3/7 induction in HepG2 cells by small molecules, qHTS cell viability counter screen (AID 1346981); further: series mostly up to about 92 µM; nearly all actives have a fitted effect of over 30% in size
Outline: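 Fluorescence read-out of live-cell protease activity (CellTiter-Fluor) after 1 hr with reagent. This was measured in the same wells as the caspase-3/7 luminescence, on HepG2 cells exposed to DMSO-dissolved compounds for 16 hr at 37 C.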

[7] = target: Nuclear receptor subfamily 1 group I member 2 (Homo sapiens) (UniProt O75469); assay: Human pregnane X receptor (PXR) small molecule agonists, qHTS assay (AID 1346982); further: nearly all actives have a fitted effect of over 35% in size; further: potency means the concentration at half of the fitted maximal effect
Outline: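 HepG2 PXR-Luc reporter line, 5% charcoal-stripped FBS; 5 hr pre-incubation, compound (DMSO) 24 hr at 37 C/5% CO2; ONE-Glo 30 min RT; luminescence read-out.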

[8] = target: Acetylcholinesterase (Homo sapiens) (UniProt P22303); assay: Acetylcholinesterase (AChE) small molecule antagonists: enzyme-based qHTS assay (AID 1347397; calls by dose curve; further: nearly all actives have a fitted effect of over 55% in size); details: Potency: AChE enzyme activity inhibition
Outline: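 Tox21 library chemicals are tested in qHTS format against recombinant human AChE. The enzyme, dispensed at 50 mU/mL, sits with compound for 30 min at room temperature. A DTNB–acetylthiocholine cocktail follows, and colour is read after 10 min.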

[9] = target: Acetylcholinesterase (Homo sapiens) (UniProt P22303); assay: Acetylcholinesterase (AChE) small molecule antagonists: fluorescence cell-based qHTS assay (AID 1347398; calls by dose curve; further: nearly all actives have a fitted effect of over 50% in size); details: Potency: AChE activity
Outline: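 Cellular AChE inhibition: SH-SY5Y cells treated with test chemical for 30 min at 37 C, then acetylthiocholine hydrolysis followed over 40 min at room temperature via thiocholine-reactive Thiolite Green fluorescence (490/520 nm).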

[10] = target: Acetylcholinesterase (Homo sapiens) (UniProt P22303); assay: Acetylcholinesterase (AChE) small molecule antagonists: enzyme-based qHTS assay with human liver microsomes (AID 1347399; calls by dose curve; further: nearly all actives have a fitted effect of over 60% in size); details: Potency: qHTS inhibition
Outline: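 Recombinant human AChE (50 mU/mL in the enzyme mix) and human liver microsomes (0.25 mg/mL final) were preincubated with compound and NADPH (0.25 mg/mL final) for 30 min at 37 C. Acetylthiocholine/DTNB was then added; thiocholine was read colorimetrically after 10 min at room temperature.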

[11] = target: Cytochrome P450 2D6 (Homo sapiens) (UniProt P10635); assay: Cytochrome P450 Family 2 Subfamily D Member 6 (CYP2D6) small molecule antagonists: luciferase reporter qHTS assay (AID 1671196); further: nearly all actives have a fitted effect of over 50% in size; further: potency means the concentration at half of the fitted maximal effect
Outline: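 Luminogenic proluciferin substrate, CYP2D6 enzyme; 10 min RT preincubation with compound, NADPH regeneration system added, 1 h RT. Stop/detection reagent, 20 min RT, luminescence read (RLU). Signal proportional to CYP activity.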

[12] = target: Cytochrome P450 1A2 (Homo sapiens) (UniProt P05177); assay: Cytochrome P450 Family 1 Subfamily A Member 2 (CYP1A2) small molecule antagonists: luciferase reporter qHTS assay (AID 1671199); further: nearly all actives have a fitted effect of over 50% in size; further: potency means the concentration at half of the fitted maximal effect
Outline: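 Luminescence readout (relative luminescence units) after luciferin detection reagent, 20 min RT. Preceded by 1 h room-temperature CYP1A2 reaction with NADPH regeneration solution following 10 min compound preincubation with enzyme and proluciferin substrate. Furafylline positive control.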

[13] = target: Voltage-gated inwardly rectifying potassium channel KCNH2 (Homo sapiens) (UniProt Q12809); assay: Human Ether-a-go-go-Related Gene (hERG) channel small molecule antagonists: fluorescence cell-based qHTS assay (AID 1671200); further: nearly all actives have a fitted effect of over 50% in size; further: potency means the concentration at half of the fitted maximal effect
Outline: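 In this thallium-flux screen, overnight-cultured U2OS cells bearing the channel are dye-loaded in darkness for an hour, rested 10 min at room temperature, and then monitored kinetically at 480/540 nm for two minutes post-stimulus.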

[14] = target: Cytochrome P450 3A4 (Homo sapiens) (UniProt P08684); assay: Cytochrome P450 Family 3 Subfamily A Member 4 (CYP3A4) small molecule antagonists: luciferase reporter qHTS assay (AID 1671201)
Outline: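 CYP3A4 activity was followed with a P450-Glo proluciferin substrate. Test compounds in DMSO were preincubated 10 min; NADPH regeneration then ran 1 h, and light output was read 20 min after detection reagent.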

[15] = target: Cytochrome P450 2C9 (Homo sapiens) (UniProt P11712); assay: Cytochrome P450 Family 2 Subfamily C Member 9 (CYP2C9) small molecule antagonists: luciferase reporter qHTS assay (AID 1671198); further: nearly all actives have a fitted effect of over 50% in size; further: potency means the concentration at half of the fitted maximal effect
Outline: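 CYP2C9 activity was measured with a P450-Glo proluciferin substrate. Enzyme–substrate mix was held with compound for 10 min at room temperature, then NADPH regeneration solution was added for 1 h at 37C. Luciferin product was read as luminescence.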

[16] = target: Cytochrome P450 2C19 (Homo sapiens) (UniProt P33261); assay: Cytochrome P450 Family 2 Subfamily C Member 19 (CYP2C19) small molecule antagonists: luciferase reporter qHTS assay (AID 1671197); further: nearly all actives have a fitted effect of over 65% in size; further: potency means the concentration at half of the fitted maximal effect
Outline: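 Inhibition of CYP2C19 was scored from loss of luminescence in a P450-Glo proluciferin substrate assay, NADPH-started and run 1 h at 37C, with ketoconazole as positive control.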

[17] = target: Acetylcholinesterase (Homo sapiens) (UniProt P22303); assay: Acetylcholinesterase (AChE) small molecule antagonists: colormetric cell-based qHTS assay (AID 1347395; calls by dose curve; further: nearly all actives have a fitted effect of over 30% in size)
Outline: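 After overnight attachment at 37 C, SH-SY5Y cells get 30 min compound exposure; detection cocktail (acetylthiocholine, DTNB) then incubates 90 min at 37 C, and absorbance reflects AChE-generated thiocholine.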

Sequence of Thyrotropin-releasing hormone receptor (Homo sapiens) (P34981 whole entry, looked up): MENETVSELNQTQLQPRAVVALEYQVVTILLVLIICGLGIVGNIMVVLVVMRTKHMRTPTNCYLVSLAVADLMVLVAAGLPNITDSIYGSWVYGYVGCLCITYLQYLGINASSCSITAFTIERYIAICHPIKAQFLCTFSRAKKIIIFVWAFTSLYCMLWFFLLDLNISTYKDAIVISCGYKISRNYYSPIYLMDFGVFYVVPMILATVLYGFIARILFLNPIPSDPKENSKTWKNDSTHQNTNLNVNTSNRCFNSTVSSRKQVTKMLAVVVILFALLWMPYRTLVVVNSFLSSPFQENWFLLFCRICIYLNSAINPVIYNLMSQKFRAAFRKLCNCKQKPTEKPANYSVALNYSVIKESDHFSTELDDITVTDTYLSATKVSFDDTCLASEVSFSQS
Sequence of Cytochrome P450 1A2 (Homo sapiens) (P05177 whole entry, looked up): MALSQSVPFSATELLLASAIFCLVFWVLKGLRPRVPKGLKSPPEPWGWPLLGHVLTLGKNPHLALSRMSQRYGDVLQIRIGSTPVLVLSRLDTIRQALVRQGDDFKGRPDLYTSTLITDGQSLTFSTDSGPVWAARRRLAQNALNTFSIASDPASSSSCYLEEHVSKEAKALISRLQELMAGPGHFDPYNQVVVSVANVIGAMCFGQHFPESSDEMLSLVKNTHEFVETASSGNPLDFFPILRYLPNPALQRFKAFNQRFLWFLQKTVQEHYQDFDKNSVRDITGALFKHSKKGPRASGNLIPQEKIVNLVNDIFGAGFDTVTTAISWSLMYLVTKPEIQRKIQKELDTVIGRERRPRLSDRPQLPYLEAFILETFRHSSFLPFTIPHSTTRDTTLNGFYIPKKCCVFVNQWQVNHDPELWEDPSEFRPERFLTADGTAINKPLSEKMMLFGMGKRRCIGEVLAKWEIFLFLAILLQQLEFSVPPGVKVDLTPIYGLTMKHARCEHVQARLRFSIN
Sequence of Voltage-gated inwardly rectifying potassium channel KCNH2 (Homo sapiens) (Q12809 whole entry, looked up): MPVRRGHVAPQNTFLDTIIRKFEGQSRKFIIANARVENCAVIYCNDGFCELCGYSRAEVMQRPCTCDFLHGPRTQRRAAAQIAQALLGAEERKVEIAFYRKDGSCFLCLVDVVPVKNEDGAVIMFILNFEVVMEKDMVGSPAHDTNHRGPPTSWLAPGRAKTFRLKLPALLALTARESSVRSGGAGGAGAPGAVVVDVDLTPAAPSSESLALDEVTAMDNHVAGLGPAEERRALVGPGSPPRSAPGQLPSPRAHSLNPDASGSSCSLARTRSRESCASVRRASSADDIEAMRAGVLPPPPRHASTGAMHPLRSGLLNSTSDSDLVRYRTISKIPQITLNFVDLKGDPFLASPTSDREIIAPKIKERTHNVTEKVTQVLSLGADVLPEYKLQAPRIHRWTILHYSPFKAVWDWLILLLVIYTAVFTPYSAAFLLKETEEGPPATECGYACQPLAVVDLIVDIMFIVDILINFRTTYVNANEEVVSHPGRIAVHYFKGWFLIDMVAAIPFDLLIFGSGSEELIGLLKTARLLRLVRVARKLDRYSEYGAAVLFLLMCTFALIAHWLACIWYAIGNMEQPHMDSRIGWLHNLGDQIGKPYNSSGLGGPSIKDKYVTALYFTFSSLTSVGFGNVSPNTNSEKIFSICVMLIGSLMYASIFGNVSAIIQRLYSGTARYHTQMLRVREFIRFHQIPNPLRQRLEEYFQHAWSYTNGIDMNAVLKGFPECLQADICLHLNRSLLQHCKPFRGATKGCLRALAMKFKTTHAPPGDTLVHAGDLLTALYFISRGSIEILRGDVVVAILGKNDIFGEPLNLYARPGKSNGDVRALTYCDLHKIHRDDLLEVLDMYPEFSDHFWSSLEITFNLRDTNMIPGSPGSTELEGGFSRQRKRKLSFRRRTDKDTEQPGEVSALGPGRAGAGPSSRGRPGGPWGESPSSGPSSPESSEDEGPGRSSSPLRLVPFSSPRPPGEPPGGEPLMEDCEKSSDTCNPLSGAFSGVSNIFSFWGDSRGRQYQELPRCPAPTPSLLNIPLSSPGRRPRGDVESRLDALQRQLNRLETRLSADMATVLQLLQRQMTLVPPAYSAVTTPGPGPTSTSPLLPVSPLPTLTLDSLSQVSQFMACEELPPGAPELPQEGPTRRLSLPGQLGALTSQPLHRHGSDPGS
Sequence of Cytochrome P450 2C9 (Homo sapiens) (P11712 whole entry, looked up): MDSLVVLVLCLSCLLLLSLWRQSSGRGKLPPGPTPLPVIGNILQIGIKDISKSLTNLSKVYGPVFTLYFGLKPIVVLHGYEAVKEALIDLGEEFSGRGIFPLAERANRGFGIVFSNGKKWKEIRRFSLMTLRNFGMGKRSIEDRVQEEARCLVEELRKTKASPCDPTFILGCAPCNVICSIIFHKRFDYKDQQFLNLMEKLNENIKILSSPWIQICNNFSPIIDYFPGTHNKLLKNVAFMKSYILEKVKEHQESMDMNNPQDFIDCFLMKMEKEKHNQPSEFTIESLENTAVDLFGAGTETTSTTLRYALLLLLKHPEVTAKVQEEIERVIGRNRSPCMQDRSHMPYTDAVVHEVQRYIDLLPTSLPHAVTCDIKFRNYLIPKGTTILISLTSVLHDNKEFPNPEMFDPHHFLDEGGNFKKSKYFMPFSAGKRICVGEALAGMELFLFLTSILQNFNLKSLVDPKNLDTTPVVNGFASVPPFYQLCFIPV
Sequence of Cytochrome P450 2D6 (Homo sapiens) (P10635 whole entry, looked up): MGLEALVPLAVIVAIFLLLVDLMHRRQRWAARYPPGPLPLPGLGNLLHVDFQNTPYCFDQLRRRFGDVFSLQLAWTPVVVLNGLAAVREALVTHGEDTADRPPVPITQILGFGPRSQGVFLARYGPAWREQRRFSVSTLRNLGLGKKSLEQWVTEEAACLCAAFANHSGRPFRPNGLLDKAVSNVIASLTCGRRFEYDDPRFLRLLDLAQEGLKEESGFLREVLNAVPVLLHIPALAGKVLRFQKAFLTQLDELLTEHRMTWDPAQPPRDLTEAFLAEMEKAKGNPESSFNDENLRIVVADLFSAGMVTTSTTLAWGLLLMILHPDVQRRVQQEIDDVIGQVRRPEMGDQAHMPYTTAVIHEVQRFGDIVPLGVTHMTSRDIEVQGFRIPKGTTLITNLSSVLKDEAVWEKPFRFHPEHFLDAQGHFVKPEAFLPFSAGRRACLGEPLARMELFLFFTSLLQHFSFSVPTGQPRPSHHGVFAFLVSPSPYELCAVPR
Sequence of Acetylcholinesterase (Homo sapiens) (P22303 whole entry, looked up): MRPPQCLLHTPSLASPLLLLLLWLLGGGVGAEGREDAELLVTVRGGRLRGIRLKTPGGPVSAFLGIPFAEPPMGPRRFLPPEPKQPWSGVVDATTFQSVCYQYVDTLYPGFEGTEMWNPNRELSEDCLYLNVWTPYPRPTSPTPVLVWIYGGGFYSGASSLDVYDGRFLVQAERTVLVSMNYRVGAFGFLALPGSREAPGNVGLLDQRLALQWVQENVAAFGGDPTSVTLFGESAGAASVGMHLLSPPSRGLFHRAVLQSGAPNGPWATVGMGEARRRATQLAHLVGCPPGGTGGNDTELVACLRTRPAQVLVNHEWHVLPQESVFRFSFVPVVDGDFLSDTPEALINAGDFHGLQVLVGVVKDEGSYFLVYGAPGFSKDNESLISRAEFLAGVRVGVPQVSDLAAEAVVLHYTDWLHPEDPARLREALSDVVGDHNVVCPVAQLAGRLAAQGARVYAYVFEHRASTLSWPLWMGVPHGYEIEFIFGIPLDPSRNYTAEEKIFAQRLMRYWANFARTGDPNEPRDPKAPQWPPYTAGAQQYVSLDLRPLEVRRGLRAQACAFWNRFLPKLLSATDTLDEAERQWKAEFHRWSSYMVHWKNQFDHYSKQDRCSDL
Sequence of Cytochrome P450 2C19 (Homo sapiens) (P33261 whole entry, looked up): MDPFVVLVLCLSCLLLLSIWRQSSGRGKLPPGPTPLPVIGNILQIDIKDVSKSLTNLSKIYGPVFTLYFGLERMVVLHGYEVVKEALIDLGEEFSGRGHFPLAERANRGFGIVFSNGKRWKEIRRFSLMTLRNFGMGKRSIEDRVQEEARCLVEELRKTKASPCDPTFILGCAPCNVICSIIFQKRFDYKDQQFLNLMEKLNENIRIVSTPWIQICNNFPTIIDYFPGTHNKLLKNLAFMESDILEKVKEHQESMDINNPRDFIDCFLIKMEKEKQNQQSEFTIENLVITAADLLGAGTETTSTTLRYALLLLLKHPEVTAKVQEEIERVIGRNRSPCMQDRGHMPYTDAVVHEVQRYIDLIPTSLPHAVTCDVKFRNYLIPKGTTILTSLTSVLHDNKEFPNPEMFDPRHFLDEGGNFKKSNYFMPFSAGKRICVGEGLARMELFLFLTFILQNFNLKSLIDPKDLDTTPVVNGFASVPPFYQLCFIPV
Sequence of Nuclear receptor subfamily 1 group I member 2 (Homo sapiens) (O75469 whole entry, looked up): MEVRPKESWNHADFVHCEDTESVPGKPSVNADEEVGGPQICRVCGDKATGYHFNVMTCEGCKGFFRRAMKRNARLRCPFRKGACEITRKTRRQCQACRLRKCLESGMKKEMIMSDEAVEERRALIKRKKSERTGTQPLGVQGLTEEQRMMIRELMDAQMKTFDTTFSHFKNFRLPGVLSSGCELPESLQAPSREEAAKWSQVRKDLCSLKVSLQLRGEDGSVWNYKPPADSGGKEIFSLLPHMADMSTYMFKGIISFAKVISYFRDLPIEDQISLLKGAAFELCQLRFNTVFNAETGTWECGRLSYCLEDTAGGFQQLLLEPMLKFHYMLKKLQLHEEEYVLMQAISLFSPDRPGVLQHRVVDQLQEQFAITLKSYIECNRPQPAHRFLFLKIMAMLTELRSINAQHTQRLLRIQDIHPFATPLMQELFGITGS

SMILES | Potency [1] | Potency [2] | Potency [3] | Potency [4] | Potency [5] | Potency [6] | Potency [7] | Potency [8] | Potency [9] | Potency [10] | Potency [11] | Potency [12] | Potency [13] | Potency [14] | Potency [15] | Potency [16] | Potency [17]
CC1Sc2c(C(=O)O)c(=O)c3cc(F)c(N4CCNCC4)cc3n21 (stereo not drawn) | inactive | inactive | inactive | inactive | inactive | inactive | inactive | inactive | inactive | inactive | inactive | inactive | inactive | inactive |  |  | 
C[C@H]1CNCCc2ccc(Cl)cc21 | inactive | inactive | inactive | inactive | inactive | inactive | inactive | inactive | inactive | inactive | 1.38 µM (active) | inactive | inactive | inactive | inactive |  | 
Cc1ccccc1CCl | inactive | inactive | inactive | inactive | inactive | inactive | inactive | inactive | inactive | inactive | inactive | inactive | inactive | inactive | inactive | inactive | 
C[N+](C)(C)CCCl | inactive | inactive | inactive | inactive | inactive | inactive |  | inactive | inactive | inactive | inactive | inactive | inactive | inactive | inactive | inactive | inactive
Nc1nc(=S)[nH][nH]1 | inactive | inactive | inactive | inactive | inactive | inactive | inactive | inactive |  | inactive | 44.8 µM (active) |  | inactive | inactive | 31.7 µM (active) | 25.2 µM (active) | inactive
Cl/C=C\C[N+]12CN3CN(CN(C3)C1)C2 | inactive | inactive | inactive | inactive | inactive | inactive | inactive | inactive | inactive | inactive | 71 µM (active) | inactive | inactive | inactive | inactive | inactive | 
CC(=O)C(C)(C)C | inactive | inactive | inactive | inactive | inactive | inactive | inactive | inactive | inactive | inactive | inactive | 37 µM (active) | inactive | inactive | inactive | inactive | 
C=C(C#N)CCC#N | inactive | inactive | inactive | inactive | inactive | inactive | inactive | inactive | inactive |  | inactive |  | inactive | inactive |  | inactive | inactive
O=C(O)CC(Cl)C(=O)O (stereo not drawn) | inactive | inactive | inactive | inactive | inactive | inactive | inactive | inactive | inactive |  |  | inactive | inactive | inactive |  | inactive | inactive
C[C@@H]1CC[C@H]2[C@@H](C)C(=O)O[C@@H]3O[C@@]4(C)CC[C@@H]1[C@]32OO4 | inactive | inactive | inactive | 4.22 µM (active) | inactive | inactive |  |  |  |  |  |  | inactive |  |  |  | 
CCOC(=O)COc1cc(-c2nn(C)c(OC(F)F)c2Cl)c(F)cc1Cl | inactive | inactive | inactive | inactive | inactive | inactive |  | inactive | inactive | inactive |  | 1.78 µM (active) | 34.7 µM (active) |  | 6.33 µM (active) | 31.7 µM (active) | 
Cl/C=C\Cl | inactive | inactive | inactive | inactive | inactive |  | inactive | inactive | inactive | inactive | inactive | inactive | inactive | inactive | inactive | inactive | inactive
CO/C=C(/C(=O)OC)c1ccccc1COc1cccc(C(F)(F)F)n1 | inactive | 1.93 µM (active) | inactive | 0.385 µM (active) | inactive |  | 34.3 µM (active) | inactive | inactive | inactive | 39.9 µM (active) | 35.5 µM (active) | inactive | inactive | 39.9 µM (active) | 0.709 µM (active) | inactive
